# Sampled rows, rich in hits. Any-hit rate of the full collection: about 3%.
# Wnt bcat act: Wnt/beta-catenin pathway activation. 1.2% of 300,000 active. activation, % at 9.35 µM. Wnt/beta-catenin reporter cell assay, activator, plate reader; in the data active = activation above about 30%, passing the limit was not always enough; inconclusive = no clear call, values can overlap the other calls;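 also: 0% = neutral control wells and 100% = positive control wells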
# Statin myotox sup: suppression of simvastatin myotoxicity; C2C12 myotubes + simvastatin, ATP luminescence, 48 h; scaled: DMSO 0, geranylgeraniol control 100; 0.78% of 330,000 active; rescue of ATP level, % at 7.49 µM; AID 602340;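 active = mean ATP rescue above about 67%, or every replicate alone reaching that limit, limit read from the data, passing the limit was not always enough; inconclusive = no clear call, values can overlap the other calls; inactive = mean under the limit and some replicate under it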;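 also: myotubes were challenged with 10 µM simvastatin during compound exposure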
# esBAF inh: inhibitors of esBAF chromatin remodeling in mouse ES cells; Bmi1-luciferase knock-in reporter, 24 h; 100% = twice the neutral-well signal; AID 602393; 2% of 350,000 active; reporter increase, % at 12.5 µM; in the data active = activation above about 40%; inconclusive = no clear call, values can overlap the other calls;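 also: 0% = median of the plate's neutral control wells and 100% = double that signal; a rise in the Bmi1 reporter signal indicates esBAF inhibition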
# MITF act: activators of MITF-driven TRPM1 promoter activity in SK-MEL-5 cells | activation, % at 12.5 µM | SK-MEL-5 TRPM1-promoter luciferase, 24 h; % of positive control, neutral wells = 0 | 0.75% of 300,000 active;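 active = mean activation of at least 80% with every replicate also reaching 80%; inconclusive = mean reaches 80% but some replicate falls short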;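 also: 0% = neutral control wells and 100% = parthenolide positive control wells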
# * hit, by the source's call; ? = inconclusive; nt = no result given.
SMILES,Wnt bcat act,Statin myotox sup,esBAF inh,MITF act
O=C(N[C@@H]1CC[C@H](CCNC(=O)C2CCOCC2)O[C@@H]1CO)c1ccccn1,nt,-2,-6,nt
COc1ccc(NC(=O)c2ccc(OCC3CCCO3)cc2)cc1Cl (stereo unspecified),22,-36,42*,57
N#CCc1nc2ccc(S(=O)(=O)N3CCOCC3)cc2s1,0,-3,-10,11
O=C(C[C@@H]1C=C[C@@H](NC(=O)C2CCC2)[C@H](CO)O1)NCc1ccccc1Cl,nt,0,-1,nt
O=C(Nc1ccc(Cl)cc1)OCc1ccccn1,54*,-5,77*,nt
COC(=O)c1cn[nH]c1NC(=S)Nc1ccccc1C,10,-7,67*,?
CCSc1ncnc2c1oc1ccccc12,0,-7,16,38
COc1cc(OC)c(C2CC(=O)N3CN(c4ccc(C)cc4)CSC3=C2C#N)cc1OC (stereo unspecified),38*,0,36,56
c1ccc(N2CCN(c3cnc4ccccc4n3)CC2)cc1,nt,-8,-2,55
CC(=O)C1=C(O)C(=O)N(c2ccccn2)C1c1ccc(Cl)cc1 (stereo unspecified),-1,-7,47*,38
CCN(CC)c1ccc(CNc2ccc3c(c2)ncn3CC)cc1,0,nt,nt,nt
O=c1[nH]ncc2c3ccccc3n(Cc3ccccc3)c12,nt,108*,-1,-1
C=CCOc1c(CNc2cccc(C(=O)O)c2)cccc1OC,nt,-2,52*,51
CC(C)c1ccc(-c2csc(NC(=O)c3cccs3)c2C(=O)O)cc1,12,-183,52*,6
Cn1cccc1C(=O)C(=O)Nc1ccc(F)c(F)c1,-1,-17,46*,103*
Cc1ccc(C2CC(c3cccs3)=NN2C(=O)CCl)cc1 (stereo unspecified),18,-26,62*,-52
CCCNC(=O)NC[C@@H]1[C@H](c2ccc(C3=CCCCC3)cc2)[C@H](CO)N1C(C)=O,nt,5,5,nt
Cn1c2ccccc2c2cc(/C=N/NC(=O)c3ccc(O)cc3O)ccc21,nt,nt,nt,5
C[C@H](CO)N1C[C@H](C)[C@@H](CN(C)C(=O)Nc2ccccc2)Oc2c(NS(C)(=O)=O)cccc2C1=O,nt,8,0,nt
CCOC(=O)N1CCN(c2ccccc2O)CC1,-4,124*,4,15
CCC(=O)N1C[C@@H](C)[C@H](OC)CN(C)C(=O)c2ccc(NC(=O)C3CC3)cc2OC[C@@H]1C,nt,-11,7,nt
COc1cccc(/C=C2\SC(N3CCCC(C)C3)=NC2=O)c1OC (stereo unspecified),3,-7,73*,65
O=C(Nc1ccccc1F)N[C@@H]1CC[C@@H](CCNS(=O)(=O)c2ccccc2)O[C@H]1CO,nt,-8,2,nt
Cc1ccc(F)cc1NC(=O)c1ccc(OCC2CCCO2)cc1 (stereo unspecified),-5,5,47*,44
O=C(C1CCOCC1)N1[C@@H](CO)[C@@H]2c3ccccc3NC[C@@H]21,nt,7,-1,nt
SMILES,Wnt bcat act,Statin myotox sup,esBAF inh,MITF act
C[C@@H]1CCCCO[C@@H](CN(C)C(=O)NC2CCCCC2)[C@H](C)CN([C@H](C)CO)C(=O)c2cc(NS(C)(=O)=O)ccc2O1,nt,-10,7,nt
COc1ccccc1NC(=O)CN1C(=O)CCS(=O)(=O)c2ccccc21,nt,125*,1,-9
Nc1c(C(=O)c2ccccc2)sc2nsc(SCCN3CCOCC3)c12,40*,nt,nt,nt
CCCc1nc2ccc(NC(C)=O)cc2c(=O)n1Cc1ccc(Cl)cc1,16,nt,nt,82*
COc1ccc(NC(=O)Nc2ccc3c(c2)C(=O)N([C@@H](C)CO)C[C@H](C)[C@H](CN(C)S(=O)(=O)c2ccc(C)cc2)OCCCC[C@@H](C)O3)cc1,nt,nt,8,nt
C[C@@H]1CN([C@H](C)CO)C(=O)c2cc(NC(=O)CCN3CCOCC3)ccc2O[C@H]1CN(C)Cc1ccc(C(=O)O)cc1,nt,-44,-12,nt
N#CCSc1ccc(-c2nc3ccccc3[nH]2)cn1,34*,nt,nt,72
Cc1ccc(Nc2nc(N)nc(CSC(=S)N3CCOCC3)n2)cc1,nt,15,-12,nt
c1ccc2c(c1)NC1(CCCCCC1)n1c-2nc2ccccc21,nt,-7,46*,nt
O=C(Nc1cccc(O)c1)c1cc(-c2cccs2)on1,10,-1,81*,88*
COc1ccc(C2NN=C(c3ccc(C)cc3)S2)cc1 (stereo unspecified),29,-4,27,73
CC(=O)Nc1nc(COc2ccccc2)cs1,nt,-5,10,73

# Assay outcomes (PubChem)
